# Measurements taken from PubChem BioAssay (EPA / NIEHS).
# Results filed as inconclusive are left out. Active and inactive are the calls of the source. Rule for the calls, unless noted: active = hit-call score of the fitted dose curve at least 0.9, where 1 is the maximum; inactive = score below 0.9.
# Assays:
# [1] = biological target: Glucocorticoid receptor (Homo sapiens) (UniProt P04150); test: ATG_GR_TRANS: Attagene TRANS-FACTORIAL HepG2 Assay for human Glucocorticoid Receptor (GR) (AID 2282978; active = hit-call score of the fitted dose curve at least 0.9, where 1 is the maximum;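 note: activators score as hits since higher reporter transcript over DMSO is fitted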); conditions: HepG2 Attagene TRANS GR reporter, mRNA transcription
# Chain of Glucocorticoid receptor (Homo sapiens) (P04150 whole entry, looked up, the tested form may be a part): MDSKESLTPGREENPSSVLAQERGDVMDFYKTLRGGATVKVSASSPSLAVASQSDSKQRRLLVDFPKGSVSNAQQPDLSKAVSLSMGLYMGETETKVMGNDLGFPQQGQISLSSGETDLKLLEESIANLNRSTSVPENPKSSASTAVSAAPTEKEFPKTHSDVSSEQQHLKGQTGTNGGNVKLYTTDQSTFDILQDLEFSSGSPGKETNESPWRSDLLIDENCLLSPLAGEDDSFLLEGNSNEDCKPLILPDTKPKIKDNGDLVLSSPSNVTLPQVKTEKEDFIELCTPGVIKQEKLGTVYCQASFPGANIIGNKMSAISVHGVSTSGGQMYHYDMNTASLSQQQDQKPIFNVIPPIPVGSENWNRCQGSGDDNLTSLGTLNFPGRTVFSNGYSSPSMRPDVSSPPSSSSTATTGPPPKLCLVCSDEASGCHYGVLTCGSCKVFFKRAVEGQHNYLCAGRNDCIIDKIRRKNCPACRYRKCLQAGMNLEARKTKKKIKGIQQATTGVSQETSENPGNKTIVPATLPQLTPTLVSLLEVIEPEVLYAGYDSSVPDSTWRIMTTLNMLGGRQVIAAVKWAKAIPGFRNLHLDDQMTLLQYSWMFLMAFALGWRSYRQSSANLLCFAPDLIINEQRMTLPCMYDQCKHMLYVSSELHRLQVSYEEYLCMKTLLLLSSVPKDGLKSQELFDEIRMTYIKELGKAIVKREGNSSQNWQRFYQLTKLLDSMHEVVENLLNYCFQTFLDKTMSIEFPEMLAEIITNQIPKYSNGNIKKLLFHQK
# In short: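 Exogenous NR-GAL4 fusion activity was assessed through induced GAL4-UAS reporter transcripts in transfected human HepG2 cells, quantified after 24 h by RT-PCR and fluorescent capillary electrophoresis with DMSO as baseline.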
# [2] = biological target: Oxysterols receptor LXR-beta (Homo sapiens) (UniProt P55055); test: ATG_LXRb_TRANS: Attagene TRANS-FACTORIAL HepG2 Assay for human Liver X Receptor beta (LXRb) (AID 2282981; active = hit-call score of the fitted dose curve at least 0.9, where 1 is the maximum); conditions: HepG2 Attagene TRANS GAL4-LXRb reporter, mRNA
# Chain of Oxysterols receptor LXR-beta (Homo sapiens) (P55055 whole entry, looked up, the tested form may be a part): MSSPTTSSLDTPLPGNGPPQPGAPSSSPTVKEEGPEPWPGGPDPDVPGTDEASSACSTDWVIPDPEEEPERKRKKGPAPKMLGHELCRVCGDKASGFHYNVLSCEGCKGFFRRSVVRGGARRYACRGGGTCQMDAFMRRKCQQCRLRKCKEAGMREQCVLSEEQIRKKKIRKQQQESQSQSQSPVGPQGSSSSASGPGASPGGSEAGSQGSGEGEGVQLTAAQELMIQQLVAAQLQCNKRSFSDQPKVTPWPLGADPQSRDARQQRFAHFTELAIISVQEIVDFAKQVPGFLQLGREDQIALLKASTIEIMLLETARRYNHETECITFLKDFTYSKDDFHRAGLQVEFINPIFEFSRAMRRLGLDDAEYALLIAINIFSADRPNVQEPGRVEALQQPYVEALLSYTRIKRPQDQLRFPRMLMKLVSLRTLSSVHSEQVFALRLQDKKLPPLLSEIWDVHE
# In short: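 After 24 h of chemical treatment, transfected HepG2 cells yield total RNA; reporter cDNA is PCR-amplified, FAM-labelled, HpaI-cut and run on capillary electrophoresis. Signal reflects chimeric LXRb-Gal4 activity on GAL4-UAS reporters.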
# [3] = ATG_M_32_TRANS: Attagene TRANS-FACTORIAL HepG2 Assay for M32 Transcription Factor (Internal Marker) (AID 2282984; active = hit-call score of the fitted dose curve at least 0.9, where 1 is the maximum;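 note: transcript level of a background control reporter unit measured by RT-PCR and capillary electrophoresis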); conditions: HepG2 Attagene TRANS M32 internal marker reporter
# In short: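 Cell-based TRANS-format assay in HepG2: exogenous chimeric GAL4 reporter units transiently expressed, compounds applied 24 h. Reporter mRNA detected by RT-PCR plus capillary electrophoresis; this readout is an internal background marker.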
# [4] = biological target: Transcriptional activator Myb (Homo sapiens) (UniProt P10242); test: ATG_Myb_CIS: Attagene CIS-FACTORIAL HepG2 Assay for human Myeloblastosis (Myb) Proto-Oncogene Transcription Factor (AID 2282986); conditions: HepG2 Attagene CIS-FACTORIAL Myb reporter transcription; actives raise or lower the signal
# Chain of Transcriptional activator Myb (Homo sapiens) (P10242 whole entry, looked up): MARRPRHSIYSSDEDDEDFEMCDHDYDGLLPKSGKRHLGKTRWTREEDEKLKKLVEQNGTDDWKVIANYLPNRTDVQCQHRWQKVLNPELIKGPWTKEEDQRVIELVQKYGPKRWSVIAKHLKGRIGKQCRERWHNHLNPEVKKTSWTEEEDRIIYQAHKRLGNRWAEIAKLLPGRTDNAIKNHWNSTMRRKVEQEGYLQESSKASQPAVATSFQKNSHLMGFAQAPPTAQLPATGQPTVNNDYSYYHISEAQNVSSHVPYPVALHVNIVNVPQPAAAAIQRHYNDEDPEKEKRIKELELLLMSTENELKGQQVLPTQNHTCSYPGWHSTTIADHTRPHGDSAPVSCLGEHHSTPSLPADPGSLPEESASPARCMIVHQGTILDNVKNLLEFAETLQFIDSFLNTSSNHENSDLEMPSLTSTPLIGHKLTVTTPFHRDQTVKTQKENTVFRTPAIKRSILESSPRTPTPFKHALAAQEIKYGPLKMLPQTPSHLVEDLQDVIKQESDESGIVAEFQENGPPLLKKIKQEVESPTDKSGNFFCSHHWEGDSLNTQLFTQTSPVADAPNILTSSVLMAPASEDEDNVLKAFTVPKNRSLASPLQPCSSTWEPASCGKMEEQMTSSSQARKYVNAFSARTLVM
# In short: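 In this HepG2 transient-transfection format, cis-regulated reporter mRNA is quantified 24 h post-dosing by RT-PCR with capillary electrophoresis, fitted bidirectionally to DMSO baseline.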
# [5] = biological target: Nuclear respiratory factor 1 (Homo sapiens) (UniProt Q16656); test: ATG_NRF1_CIS: Attagene CIS-FACTORIAL HepG2 Assay for human Nuclear Respiratory Factor 1 (NRF1) Orphan Gene (AID 2282987); conditions: HepG2 NRF1 cis-element reporter, Attagene multiplex; actives raise or lower the signal
# Chain of Nuclear respiratory factor 1 (Homo sapiens) (Q16656 whole entry, looked up): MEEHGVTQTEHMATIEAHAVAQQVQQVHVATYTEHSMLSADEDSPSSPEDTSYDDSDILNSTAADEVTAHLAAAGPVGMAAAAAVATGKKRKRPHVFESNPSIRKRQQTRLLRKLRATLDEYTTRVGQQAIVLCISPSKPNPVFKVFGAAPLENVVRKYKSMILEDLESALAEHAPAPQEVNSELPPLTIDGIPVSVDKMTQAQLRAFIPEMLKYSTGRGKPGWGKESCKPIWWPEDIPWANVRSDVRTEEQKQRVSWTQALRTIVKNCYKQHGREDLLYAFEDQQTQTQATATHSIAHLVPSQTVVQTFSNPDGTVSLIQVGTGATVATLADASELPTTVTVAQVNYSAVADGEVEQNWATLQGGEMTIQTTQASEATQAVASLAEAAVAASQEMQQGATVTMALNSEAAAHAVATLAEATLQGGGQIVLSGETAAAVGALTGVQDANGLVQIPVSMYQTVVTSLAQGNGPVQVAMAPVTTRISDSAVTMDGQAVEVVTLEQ
# In short: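 Using DMSO as baseline, gain- or loss-of-signal was fitted for reporter mRNA levels in HepG2 cells transiently transfected with cis-regulated reporter units. Samples were taken 24 h after dosing and read by RT-PCR with capillary electrophoresis.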
# [6] = ATG_NFI_CIS: Attagene CIS-FACTORIAL HepG2 Assay for human Nuclear Factor I (NFI) (AID 2282989); conditions: HepG2 cis-regulatory reporter, NFI response element transcription; actives raise or lower the signal
# In short: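 Reporter transcription driven by endogenous transcription factors in HepG2 cells; 24 h treatment. Quantitation by labelled RT-PCR fragments on capillary electrophoresis, gain- or loss-of-signal relative to DMSO.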
# [7] = biological target: Myc proto-oncogene protein (Homo sapiens) (UniProt P01106); test: ATG_Myc_CIS: Attagene CIS-FACTORIAL HepG2 Assay for human Myelocytomatosis (Myc) Proto-Oncogene Transcription Factor (AID 2282990); conditions: HepG2, Attagene cis-reporter transcription factor activity; actives raise or lower the signal
# Chain of Myc proto-oncogene protein (Homo sapiens) (P01106 whole entry, looked up): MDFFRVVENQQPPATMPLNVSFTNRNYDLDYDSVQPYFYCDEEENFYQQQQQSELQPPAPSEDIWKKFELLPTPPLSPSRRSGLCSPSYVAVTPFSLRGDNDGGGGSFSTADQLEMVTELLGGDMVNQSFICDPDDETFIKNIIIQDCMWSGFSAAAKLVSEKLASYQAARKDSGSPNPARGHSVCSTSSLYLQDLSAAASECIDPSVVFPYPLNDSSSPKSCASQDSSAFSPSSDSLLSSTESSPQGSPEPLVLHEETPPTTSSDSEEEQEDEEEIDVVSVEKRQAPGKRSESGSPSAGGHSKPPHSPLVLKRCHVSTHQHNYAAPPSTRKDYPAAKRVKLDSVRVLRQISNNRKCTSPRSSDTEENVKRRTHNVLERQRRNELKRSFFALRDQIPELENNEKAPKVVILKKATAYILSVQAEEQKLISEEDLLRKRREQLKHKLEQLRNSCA
# In short: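 HepG2, transient MRTU transfection (cis promoters, endogenous TFs); 24 h dosing; TriZol RNA → oligo(dT) RT → PCR → 6-FAM primer extension → HpaI cut → CE. Bidirectional fit vs DMSO.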
# [8] = ATG_NF_kB_CIS: Attagene CIS-FACTORIAL HepG2 Assay for human Nuclear Factor Kappa B (NF-kB) (AID 2282991); conditions: HepG2 Attagene cis-factorial NF-kB reporter mRNA; actives raise or lower the signal
# In short: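 Endpoint from a 52-component multiplexed HepG2 reporter panel: cis-regulated transcription units transiently transfected, 24 h dosing, reporter mRNA quantified by RT-PCR and capillary electrophoresis, scored as increase or decrease against DMSO.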
# [9] = ATG_NRF2_ARE_CIS: Attagene CIS-FACTORIAL HepG2 Assay for human Nuclear Factor Erythroid 2 Related Factor 2 (NFR2) response to Antioxidant Response Elements (ARE) (AID 2282992); conditions: HepG2 Attagene ARE/NRF2 reporter, transcription factor activity; actives raise or lower the signal
# In short: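 Endogenous transcription factor activity read out as reporter transcript levels (RT-PCR plus capillary electrophoresis, fluorescence) in transiently transfected HepG2 cells. Measured at 24 h after dosing; gain or loss of signal fitted versus DMSO.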
# [10] = ATG_Oct_MLP_CIS: Attagene CIS-FACTORIAL HepG2 Assay for human Octamer-Binding Transcription Factor (Oct) (AID 2282993); conditions: HepG2 Attagene cis-factorial Oct reporter, mRNA; actives raise or lower the signal
# In short: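 Transfected HepG2 cells, 24 h treatment. Reporter mRNA quantified by RT-PCR–capillary electrophoresis; bidirectional fitting against DMSO.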
# [11] = biological target: Cellular tumor antigen p53 (Homo sapiens) (UniProt P04637); test: ATG_p53_CIS: Attagene CIS-FACTORIAL HepG2 Assay for human p53 Transcription Factor (AID 2282994); conditions: HepG2 p53 cis-element reporter, Attagene mRNA; actives raise or lower the signal
# Chain of Cellular tumor antigen p53 (Homo sapiens) (P04637 whole entry, looked up): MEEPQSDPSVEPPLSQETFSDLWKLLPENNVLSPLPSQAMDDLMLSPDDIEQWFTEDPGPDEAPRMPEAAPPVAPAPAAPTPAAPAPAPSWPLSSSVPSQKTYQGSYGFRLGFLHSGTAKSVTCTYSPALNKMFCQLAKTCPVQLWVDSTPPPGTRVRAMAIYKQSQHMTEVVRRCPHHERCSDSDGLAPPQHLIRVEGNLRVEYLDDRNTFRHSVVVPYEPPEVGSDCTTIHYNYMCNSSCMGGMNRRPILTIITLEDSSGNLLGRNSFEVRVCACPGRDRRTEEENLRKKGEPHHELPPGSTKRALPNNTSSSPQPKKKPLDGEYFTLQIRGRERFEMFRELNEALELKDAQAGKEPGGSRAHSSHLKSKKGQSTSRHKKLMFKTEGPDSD
# In short: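 Endogenous p53 activity read in transiently transfected HepG2 from a cis-element-driven reporter transcript after 24 h exposure. RNA reverse-transcribed, PCR-amplified, fluorescently labelled and sized by capillary electrophoresis; gain or loss fitted against DMSO baseline.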
# [12] = BSK_3C_TissueFactor: BioMAP Diversity Plus: 3C Assay for Tissue Factor Biomarker Activity (AID 2282997); conditions: BioMAP 3C HUVEC, tissue factor biomarker readout; actives raise or lower the signal
# In short: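 Tissue factor on primary human umbilical vein endothelium was read by ELISA 24 h after dosing, gain or loss relative to DMSO. Cytotoxicity ran alongside via SRB (0.1%, TCA-fixed, 560 nm).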
# [13] = BSK_3C_uPAR: BioMAP Diversity Plus: 3C Assay for Urokinase-type plasminogen activator receptor (uPAR) Biomarker Activity (AID 2282998); conditions: BioMAP 3C HUVEC, uPAR biomarker ELISA; actives raise or lower the signal
# In short: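 Readout: ELISA for surface uPAR. System: human umbilical vein endothelial primary cells, 24 h after chemical exposure. Analysis: bidirectional fit, DMSO baseline.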
# [14] = BSK_3C_VCAM1: BioMAP Diversity Plus: 3C Assay for Vascular cell adhesion molecule 1 (VCAM1) Biomarker Activity (AID 2282999); conditions: BioMAP 3C HUVEC, VCAM1 ELISA, cytokine-stimulated; actives raise or lower the signal
# In short: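 Activity fitted in both directions relative to DMSO, with ELISA measurement of the surface marker on primary HUVEC (3C) at 24 h post-treatment; parallel SRB staining (0.1% SRB, TCA-fixed, 560 nm) flagged overt cytotoxicity.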
# [15] = BSK_4H_Eotaxin3: BioMAP Diversity Plus: 4H Assay for Eotaxin 3 Biomarker Activity (AID 2283000); conditions: primary human endothelial cells (HUVEC); actives raise or lower the signal;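 for outcome: CCL26 protein level quantified by ELISA in parallel with SRB cytotoxicity check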
# In short: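 Human umbilical vein endothelial cells (BSK_4H system) dosed with test chemical; Eotaxin-3 (CCL26) measured by ELISA 24 h after dosing. Bidirectional curve fitting relative to DMSO negative control as baseline.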
# [16] = biological target: Oxysterols receptor LXR-alpha (Homo sapiens) (UniProt Q13133); test: ATG_LXRa_TRANS: Attagene TRANS-FACTORIAL HepG2 Assay for human Liver X Receptor alpha (LXRa) (AID 2282980; active = hit-call score of the fitted dose curve at least 0.9, where 1 is the maximum); conditions: HepG2 Attagene TRANS reporter, LXRa transactivation
# Chain of Oxysterols receptor LXR-alpha (Homo sapiens) (Q13133 whole entry, looked up, the tested form may be a part): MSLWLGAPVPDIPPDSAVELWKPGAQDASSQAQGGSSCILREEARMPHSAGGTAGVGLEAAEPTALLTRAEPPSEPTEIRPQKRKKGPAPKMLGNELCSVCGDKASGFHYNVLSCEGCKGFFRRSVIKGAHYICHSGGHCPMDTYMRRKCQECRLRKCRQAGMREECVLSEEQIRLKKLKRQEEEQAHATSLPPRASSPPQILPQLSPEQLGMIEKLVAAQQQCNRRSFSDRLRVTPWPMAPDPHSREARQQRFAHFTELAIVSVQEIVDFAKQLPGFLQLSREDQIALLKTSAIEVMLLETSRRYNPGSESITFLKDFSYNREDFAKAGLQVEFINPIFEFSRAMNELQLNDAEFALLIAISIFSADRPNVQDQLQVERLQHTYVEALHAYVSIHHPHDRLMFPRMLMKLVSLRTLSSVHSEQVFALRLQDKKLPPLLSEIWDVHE
# In short: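 Chemical-induced reporter mRNA measured by RT-PCR with fluorescent labelling and capillary electrophoresis after 24 h dosing of transiently transfected HepG2 cells expressing exogenous NR-Gal4 chimeras; increases scored against DMSO baseline.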
# [17] = ATG_M_06_TRANS: Attagene TRANS-FACTORIAL HepG2 Assay for M06 Transcription Factor (Internal Marker) (AID 2282983; active = hit-call score of the fitted dose curve at least 0.9, where 1 is the maximum); conditions: HepG2 Attagene TRANS M06 internal marker reporter
# In short: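 Background-control reporter readout: after 24 h chemical exposure of transiently transfected HepG2 (GAL4-UAS reporter units), mRNA quantified by RT-PCR with fluorescent labeling and capillary electrophoresis. Gain-of-signal fitting against DMSO baseline.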
# [18] = biological target: human Peroxisome Proliferator-activated Receptor alpha (PPARa), PPARA (gene 5465) (UniProt Q07869); test: ATG_PPARa_TRANS: Attagene TRANS-FACTORIAL HepG2 Assay for human Peroxisome Proliferator-activated Receptor alpha (PPARa) (AID 2283001; active = hit-call score of the fitted dose curve at least 0.9, where 1 is the maximum)
# Chain of human Peroxisome Proliferator-activated Receptor alpha (PPARa), PPARA (gene 5465) (Q07869 whole entry, looked up, the tested form may be a part): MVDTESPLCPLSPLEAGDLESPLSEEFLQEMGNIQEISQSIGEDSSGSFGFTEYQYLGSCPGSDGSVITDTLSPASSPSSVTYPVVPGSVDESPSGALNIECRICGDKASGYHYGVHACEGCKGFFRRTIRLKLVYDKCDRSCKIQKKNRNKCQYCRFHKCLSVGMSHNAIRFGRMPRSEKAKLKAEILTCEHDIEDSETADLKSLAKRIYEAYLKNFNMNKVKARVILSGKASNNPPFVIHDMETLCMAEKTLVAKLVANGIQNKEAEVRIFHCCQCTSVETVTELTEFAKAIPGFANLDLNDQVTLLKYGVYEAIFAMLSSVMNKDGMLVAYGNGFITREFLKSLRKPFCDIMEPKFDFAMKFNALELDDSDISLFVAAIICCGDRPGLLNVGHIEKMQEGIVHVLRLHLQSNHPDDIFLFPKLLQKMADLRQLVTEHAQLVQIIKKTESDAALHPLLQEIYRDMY
# In short: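 Transfected HepG2 cells treated with test chemical for 24 h. RNA isolated, reverse-transcribed with oligo(dT), PCR-amplified, FAM-labelled and HpaI-digested. Fragments sized by capillary electrophoresis; gain-of-signal fit relative to DMSO.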
# [19] = biological target: Bile acid receptor (Homo sapiens) (UniProt Q96RI1); test: ATG_FXR_TRANS: Attagene TRANS-FACTORIAL HepG2 Assay for Farnesoid X Receptor (FXR) (AID 2282979; active = hit-call score of the fitted dose curve at least 0.9, where 1 is the maximum;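 note: hits raise reporter mRNA above DMSO so AC50 marks FXR activation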); conditions: HepG2 Attagene TRANS FXR-GAL4 reporter transcription
# Chain of Bile acid receptor (Homo sapiens) (Q96RI1 whole entry, looked up, the tested form may be a part): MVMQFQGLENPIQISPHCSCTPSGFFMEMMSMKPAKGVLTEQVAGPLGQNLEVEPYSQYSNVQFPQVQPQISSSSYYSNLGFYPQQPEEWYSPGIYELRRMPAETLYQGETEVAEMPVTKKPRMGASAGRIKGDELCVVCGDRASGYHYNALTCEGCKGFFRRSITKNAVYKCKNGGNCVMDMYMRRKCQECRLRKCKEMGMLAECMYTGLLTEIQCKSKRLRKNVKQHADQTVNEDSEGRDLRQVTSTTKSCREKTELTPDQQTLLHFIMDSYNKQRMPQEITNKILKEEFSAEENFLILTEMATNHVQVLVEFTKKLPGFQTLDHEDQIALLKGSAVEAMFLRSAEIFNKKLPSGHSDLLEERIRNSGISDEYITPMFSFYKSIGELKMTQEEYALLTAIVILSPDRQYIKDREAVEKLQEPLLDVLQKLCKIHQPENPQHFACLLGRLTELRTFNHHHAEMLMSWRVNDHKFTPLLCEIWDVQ
# In short: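 Reporter transcripts from transfected HepG2 cells were measured 24 h after dosing, using RT-PCR with capillary electrophoresis of 6-FAM-labelled fragments. The read-out reflects activity of exogenous FXR-Gal4 chimera on GAL4-UAS units, with induction relative to DMSO.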
structure (smiles),measurement,setting,value
Cc1cc2c(cc1C(F)(F)F)N(C(=O)Nc1ccc(Oc3cccnc3C)nc1)CC2,outcome,[1],inactive
same,outcome,[2],inactive
same,outcome,[3],inactive
same,outcome,[4],inactive
same,outcome,[5],inactive
same,outcome,[6],inactive
same,outcome,[7],inactive
same,outcome,[8],inactive
same,outcome,[9],inactive
same,outcome,[10],inactive
same,outcome,[11],inactive
same,AC50,[12],0.623 µM (active)
same,outcome,[13],inactive
same,outcome,[14],inactive
same,outcome,[15],inactive
CN(C)c1ccc(C(=C2C=CC(=[N+](C)C)C=C2)c2ccc(N(C)C)cc2)cc1,outcome,[3],inactive
same,outcome,[4],inactive
same,outcome,[5],inactive
same,outcome,[6],inactive
same,outcome,[7],inactive
same,AC50,[9],2.43 µM (active)
same,outcome,[10],inactive
same,AC50,[11],1.08 µM (active)
same,AC50,[12],5.5 µM (active)
same,AC50,[13],0.778 µM (active)
same,AC50,[14],5.56 µM (active)
same,AC50,[15],1.17 µM (active)
CC1=CC(=O)/C(=C(/C)O)C(=O)O1,outcome,[1],inactive
same,outcome,[16],inactive
same,outcome,[17],inactive
same,outcome,[4],inactive
same,outcome,[5],inactive
same,outcome,[6],inactive
same,outcome,[7],inactive
same,outcome,[9],inactive
same,outcome,[10],inactive
same,outcome,[11],inactive
same,outcome,[12],inactive
same,outcome,[13],inactive
same,outcome,[14],inactive
same,outcome,[15],inactive
same,outcome,[18],inactive
O=C1c2ccccc2C(=O)N1CCc1noc(-c2ccc(CN3CCCCCC3)s2)n1,outcome,[19],inactive
same,outcome,[17],inactive
same,outcome,[3],inactive
same,outcome,[4],inactive
same,outcome,[5],inactive
same,outcome,[6],inactive
same,outcome,[7],inactive
same,outcome,[8],inactive
same,AC50,[9],23.1 µM (active)
same,outcome,[10],inactive
same,outcome,[11],inactive
same,outcome,[12],inactive
same,outcome,[13],inactive
same,outcome,[14],inactive
same,outcome,[15],inactive
O=C(O)c1ccccc1C(=O)OCc1ccccc1,outcome,[19],inactive
same,outcome,[2],inactive
same,outcome,[17],inactive
same,outcome,[4],inactive
same,outcome,[5],inactive
same,outcome,[6],inactive
same,outcome,[7],inactive
same,outcome,[8],inactive
same,outcome,[9],inactive
same,outcome,[10],inactive
same,outcome,[11],inactive
same,outcome,[12],inactive
same,outcome,[13],inactive
same,outcome,[14],inactive
same,outcome,[15],inactive
same,outcome,[18],inactive
Clc1cc(Cl)c2c(c1)N=C1CCCCCN1C2,outcome,[1],inactive
same,outcome,[17],inactive
same,outcome,[4],inactive
same,outcome,[5],inactive
same,outcome,[6],inactive
same,outcome,[7],inactive
same,AC50,[8],72.4 µM (active)
same,AC50,[9],20.8 µM (active)
same,outcome,[10],inactive
same,AC50,[11],50 µM (active)
same,outcome,[12],inactive
same,outcome,[13],inactive
same,outcome,[14],inactive
same,outcome,[15],inactive
same,outcome,[18],inactive
Oc1ccccc1,outcome,[16],inactive
same,outcome,[2],inactive
same,outcome,[3],inactive
same,outcome,[4],inactive
same,outcome,[5],inactive
same,outcome,[6],inactive
same,outcome,[7],inactive
same,outcome,[9],inactive
same,outcome,[10],inactive
same,outcome,[11],inactive
same,outcome,[12],inactive
same,outcome,[13],inactive
same,outcome,[14],inactive
same,outcome,[15],inactive
same,outcome,[18],inactive
